In general, inhibition refers to the change of the read-out against control, counted positive when it falls.

A number with no mark means an inactive call. Calls of active or inactive are those of the source.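 Rule for the calls, unless noted: active = mean inhibition above 46.68%, the untreated control wells mean plus 3 SD; inactive = the rest.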

From PubChem BioAssay come the findings set out here.

Assay [1] concerns the target Nuclear receptor coactivator 3 (Homo sapiens) (UniProt Q9Y6Q9). Put plainly: SRC3 coactivator transcriptional activity inhibitors, confirmation, cell-based, luminescence, quadruplicate (AID 588792;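 active = mean inhibition over 43.08%, the solvent-only control mean plus 3 SD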;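 note: 0% = DMSO treated cells and 100% = gossypol at 36 µM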). Conditions: HEK293 GAL4-SRC3 luciferase reporter, at 3.6 µM, active compounds read high. On the technique in general: Reporter assays use an easily measured gene product as a stand-in for the process of interest.

In assay [2] the test system is transactivating tegument protein VP16 (Human herpesvirus 1), Gal4-VP16 luciferase reporter. Kind of assay: VP16 transactivation inhibitors, counter-screen for SRC3 inhibitor project, cell-based, luminescence, high throughput (AID 588794; in the data active = inhibition above about 30%). Conditions: mammalian cells, VP16-driven luciferase reporter luminescence; at 3.6 µM; active compounds read high. (In general: The purpose of a counterscreen is to sort out artefacts and off-target activity.)

Assay [3] deals with Nuclear receptor coactivator 1 (Homo sapiens) (UniProt Q15788). Put plainly: SRC1 coactivator transcriptional activity inhibitors, confirmation, cell-based, luminescence, quadruplicate (AID 588820).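 Note: 0% = DMSO wells and 100% = gossypol 36 µM treated wells.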 Conditions: HEK293 GAL4-SRC1 luciferase reporter, at 3.6 µM, active compounds read high.
Sequence of Nuclear receptor coactivator 1 (Homo sapiens) (Q15788 whole entry, looked up, the tested form may be a part): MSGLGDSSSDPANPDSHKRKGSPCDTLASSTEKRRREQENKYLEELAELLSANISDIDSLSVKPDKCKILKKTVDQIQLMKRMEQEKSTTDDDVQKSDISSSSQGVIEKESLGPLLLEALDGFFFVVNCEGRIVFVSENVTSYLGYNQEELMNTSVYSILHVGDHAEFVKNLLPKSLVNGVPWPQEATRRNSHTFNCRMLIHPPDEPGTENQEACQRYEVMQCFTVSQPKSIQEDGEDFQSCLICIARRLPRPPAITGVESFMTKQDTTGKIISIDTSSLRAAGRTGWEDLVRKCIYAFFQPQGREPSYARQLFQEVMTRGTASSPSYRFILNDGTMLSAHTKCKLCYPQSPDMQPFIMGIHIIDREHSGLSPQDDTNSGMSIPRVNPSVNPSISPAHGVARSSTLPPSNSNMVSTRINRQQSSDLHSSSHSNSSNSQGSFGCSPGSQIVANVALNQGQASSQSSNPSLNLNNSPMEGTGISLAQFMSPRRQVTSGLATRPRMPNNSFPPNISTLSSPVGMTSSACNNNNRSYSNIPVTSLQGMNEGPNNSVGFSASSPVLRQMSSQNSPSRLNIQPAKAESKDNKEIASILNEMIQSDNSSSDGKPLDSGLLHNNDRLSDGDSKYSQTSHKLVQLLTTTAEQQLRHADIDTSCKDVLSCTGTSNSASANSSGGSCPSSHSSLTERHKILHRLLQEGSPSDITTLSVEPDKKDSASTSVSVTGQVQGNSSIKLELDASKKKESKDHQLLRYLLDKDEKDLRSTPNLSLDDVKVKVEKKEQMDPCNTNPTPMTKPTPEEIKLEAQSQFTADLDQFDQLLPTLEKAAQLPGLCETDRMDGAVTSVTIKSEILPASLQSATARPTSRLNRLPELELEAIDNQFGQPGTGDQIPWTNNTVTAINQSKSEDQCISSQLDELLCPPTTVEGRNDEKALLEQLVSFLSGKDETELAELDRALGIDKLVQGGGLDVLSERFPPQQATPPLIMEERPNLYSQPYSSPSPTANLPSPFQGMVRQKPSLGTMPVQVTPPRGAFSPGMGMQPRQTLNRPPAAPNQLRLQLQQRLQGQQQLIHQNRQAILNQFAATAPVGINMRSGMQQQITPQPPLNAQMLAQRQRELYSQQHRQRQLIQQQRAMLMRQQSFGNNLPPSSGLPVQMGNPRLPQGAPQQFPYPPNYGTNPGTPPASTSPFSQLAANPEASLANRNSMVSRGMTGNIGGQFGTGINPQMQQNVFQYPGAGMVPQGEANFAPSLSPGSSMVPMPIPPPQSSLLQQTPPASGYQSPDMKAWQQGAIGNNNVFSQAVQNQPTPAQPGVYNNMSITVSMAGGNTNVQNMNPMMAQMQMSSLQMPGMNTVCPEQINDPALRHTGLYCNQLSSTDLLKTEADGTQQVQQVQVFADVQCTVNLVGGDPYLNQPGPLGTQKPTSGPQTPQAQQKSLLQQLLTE
The nature of assay [4]: VP16 transactivation inhibitors, counter-screen for SRC1 inhibitor project, cell-based, luminescence, high throughput (AID 588824; in the data active = inhibition above about 25%). As to conditions: cell-based VP16 transactivation luciferase luminescence; at 3.6 µM; active compounds read high.
Assay [5] is described as follows: StAR promoter reporter inhibitors, counter-screen for LRH-1 inverse agonist project, cell-based, luminescence, high throughput (AID 651611; in the data active = inhibition above about 28%). Conditions: StAR promoter luciferase reporter counterscreen, at 3.6 µM, active compounds read high.
Assay [6] has as its target Nuclear receptor subfamily 5 group A member 2 (Homo sapiens) (UniProt O00482). Kind of assay: LRH-1 (NR5A2) inverse agonists, retest, confirmation, cell-based, luminescence (AID 651613; in the data active = inhibition above about 42%;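 note: HEK293T cells co-transfected with LRH-1 and StAR promoter luciferase reporter; 0% = vehicle wells and 100% = parental cells lacking receptor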). As to conditions: cell-based LRH-1 luciferase reporter, inverse agonism; at 3.6 µM; active compounds read high.
Assay [7] has as its target Steroidogenic factor 1 (Homo sapiens) (UniProt Q13285). Put plainly: SF1 (NR5A1) inverse agonists, counter-screen for LRH-1 inverse agonist project, cell-based, luminescence, high throughput (AID 651614; in the data active = inhibition above about 44%;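 note: cells cotransfected with StAR promoter reporter and SF1 expression vector; 0% = vehicle on cells with receptor and 100% = vehicle on cells lacking receptor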). Conditions: cell-based SF1 luciferase reporter, at 3.6 µM, active compounds read high.
A short description of assay [8]: VP16 transactivation reporter inhibitors, counter-screen for LRH-1 inverse agonist project, cell-based, luminescence, high throughput (AID 651615; in the data active = inhibition above about 33%). Conditions: Gal4-VP16 luciferase reporter cells, at 3.6 µM, active compounds read high.
Assay [9] has as its system transactivating tegument protein VP16 (Human herpesvirus 1). Kind of assay: VP16 transactivation reporter inhibitors, counter-screen for SRC2 inhibitor project, cell-based, luminescence, single concentration (AID 652007; in the data active = inhibition above about 36%). Conditions: cell-based VP16 transactivation luciferase reporter, at 8.9 µM, active compounds read high.
For assay [10], the target named is Nuclear receptor coactivator 2 (Homo sapiens) (UniProt Q15596). Put plainly: SRC2 coactivator transcriptional activity inhibitors, confirmation, cell-based, luminescence, HEK293, triplicate (AID 652008;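 active = mean inhibition above 46.5%, the solvent-only control mean plus 3 SD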;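 note: 0% = DMSO-treated cells and 100% = Gossypol at 36 µM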). Conditions: HEK293 GAL4-SRC2 luciferase reporter, at 8.9 µM, active compounds read high.
Sequence of Nuclear receptor coactivator 2 (Homo sapiens) (Q15596 whole entry, looked up, the tested form may be a part): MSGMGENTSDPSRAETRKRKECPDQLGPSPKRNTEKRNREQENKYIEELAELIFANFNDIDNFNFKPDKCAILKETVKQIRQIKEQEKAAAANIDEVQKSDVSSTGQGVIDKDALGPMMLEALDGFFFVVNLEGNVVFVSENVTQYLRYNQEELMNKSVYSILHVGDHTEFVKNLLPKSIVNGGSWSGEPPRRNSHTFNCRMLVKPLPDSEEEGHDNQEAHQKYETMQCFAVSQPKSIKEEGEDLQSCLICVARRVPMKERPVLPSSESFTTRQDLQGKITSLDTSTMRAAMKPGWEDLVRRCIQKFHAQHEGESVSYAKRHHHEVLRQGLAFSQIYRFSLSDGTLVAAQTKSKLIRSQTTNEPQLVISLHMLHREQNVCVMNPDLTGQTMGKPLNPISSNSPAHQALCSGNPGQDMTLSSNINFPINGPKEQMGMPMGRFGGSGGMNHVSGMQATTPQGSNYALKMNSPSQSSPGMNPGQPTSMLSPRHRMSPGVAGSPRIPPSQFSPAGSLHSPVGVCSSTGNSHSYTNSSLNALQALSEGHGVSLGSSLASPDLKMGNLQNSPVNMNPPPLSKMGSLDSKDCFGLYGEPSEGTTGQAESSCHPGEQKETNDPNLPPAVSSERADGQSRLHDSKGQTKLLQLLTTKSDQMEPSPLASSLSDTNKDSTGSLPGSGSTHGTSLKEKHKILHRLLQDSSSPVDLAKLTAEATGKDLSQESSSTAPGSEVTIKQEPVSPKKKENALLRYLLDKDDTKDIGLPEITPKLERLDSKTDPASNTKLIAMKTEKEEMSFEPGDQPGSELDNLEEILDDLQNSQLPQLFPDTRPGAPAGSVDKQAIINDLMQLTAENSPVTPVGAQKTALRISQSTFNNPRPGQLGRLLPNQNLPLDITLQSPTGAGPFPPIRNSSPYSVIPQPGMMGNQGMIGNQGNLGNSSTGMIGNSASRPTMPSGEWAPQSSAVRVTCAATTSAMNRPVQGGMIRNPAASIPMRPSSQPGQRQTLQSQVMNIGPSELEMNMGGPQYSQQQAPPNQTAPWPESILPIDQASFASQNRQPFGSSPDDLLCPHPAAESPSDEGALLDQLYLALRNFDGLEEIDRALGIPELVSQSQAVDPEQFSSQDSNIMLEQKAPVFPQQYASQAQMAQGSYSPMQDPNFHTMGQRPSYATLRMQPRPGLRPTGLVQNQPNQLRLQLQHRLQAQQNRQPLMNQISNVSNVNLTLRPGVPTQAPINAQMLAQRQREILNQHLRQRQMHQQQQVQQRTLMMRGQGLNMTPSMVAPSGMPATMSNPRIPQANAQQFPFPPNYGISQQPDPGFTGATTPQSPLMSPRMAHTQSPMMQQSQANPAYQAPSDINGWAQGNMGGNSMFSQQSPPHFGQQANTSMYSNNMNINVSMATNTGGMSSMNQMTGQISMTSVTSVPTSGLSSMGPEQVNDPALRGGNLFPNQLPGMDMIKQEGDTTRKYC

Sequence of Nuclear receptor coactivator 3 (Homo sapiens) (Q9Y6Q9 whole entry, looked up, the tested form may be a part): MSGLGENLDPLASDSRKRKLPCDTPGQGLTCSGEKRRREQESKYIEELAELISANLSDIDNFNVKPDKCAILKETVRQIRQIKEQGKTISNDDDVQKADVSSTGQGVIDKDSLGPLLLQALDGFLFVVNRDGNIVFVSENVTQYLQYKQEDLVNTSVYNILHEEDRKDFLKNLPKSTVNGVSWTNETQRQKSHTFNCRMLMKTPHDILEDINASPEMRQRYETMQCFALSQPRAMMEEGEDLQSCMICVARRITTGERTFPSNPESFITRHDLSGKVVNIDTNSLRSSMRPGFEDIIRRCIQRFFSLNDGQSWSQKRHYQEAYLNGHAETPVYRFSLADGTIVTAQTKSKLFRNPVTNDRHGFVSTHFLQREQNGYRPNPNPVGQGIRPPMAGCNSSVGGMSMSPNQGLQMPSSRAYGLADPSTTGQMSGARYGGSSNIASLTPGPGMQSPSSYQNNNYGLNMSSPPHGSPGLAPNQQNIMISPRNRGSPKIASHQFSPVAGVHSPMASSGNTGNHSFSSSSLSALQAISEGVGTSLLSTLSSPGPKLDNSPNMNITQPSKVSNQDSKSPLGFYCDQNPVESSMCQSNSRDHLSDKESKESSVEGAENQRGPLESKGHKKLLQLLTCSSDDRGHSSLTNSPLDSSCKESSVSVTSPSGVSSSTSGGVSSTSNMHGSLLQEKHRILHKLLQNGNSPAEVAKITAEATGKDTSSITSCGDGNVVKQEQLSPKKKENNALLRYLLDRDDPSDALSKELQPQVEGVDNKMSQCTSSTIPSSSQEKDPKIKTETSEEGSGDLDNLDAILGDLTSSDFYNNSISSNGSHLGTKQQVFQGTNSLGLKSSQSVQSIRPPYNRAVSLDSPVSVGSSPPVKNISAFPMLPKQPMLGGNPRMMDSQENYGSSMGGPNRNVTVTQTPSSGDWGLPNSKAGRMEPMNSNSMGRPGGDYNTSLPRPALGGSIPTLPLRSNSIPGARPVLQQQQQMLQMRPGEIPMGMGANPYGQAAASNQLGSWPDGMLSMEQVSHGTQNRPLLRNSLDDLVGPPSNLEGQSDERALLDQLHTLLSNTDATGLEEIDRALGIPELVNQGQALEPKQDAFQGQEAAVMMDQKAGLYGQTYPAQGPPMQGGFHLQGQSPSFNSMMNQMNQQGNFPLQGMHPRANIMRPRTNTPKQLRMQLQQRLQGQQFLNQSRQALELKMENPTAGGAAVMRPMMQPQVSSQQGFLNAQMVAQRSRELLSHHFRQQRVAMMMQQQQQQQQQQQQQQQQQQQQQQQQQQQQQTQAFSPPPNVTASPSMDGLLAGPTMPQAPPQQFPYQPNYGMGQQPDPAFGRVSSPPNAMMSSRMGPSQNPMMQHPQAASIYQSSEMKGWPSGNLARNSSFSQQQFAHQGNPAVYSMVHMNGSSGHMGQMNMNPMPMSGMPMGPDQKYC
Sequence of Nuclear receptor subfamily 5 group A member 2 (Homo sapiens) (O00482 whole entry, looked up): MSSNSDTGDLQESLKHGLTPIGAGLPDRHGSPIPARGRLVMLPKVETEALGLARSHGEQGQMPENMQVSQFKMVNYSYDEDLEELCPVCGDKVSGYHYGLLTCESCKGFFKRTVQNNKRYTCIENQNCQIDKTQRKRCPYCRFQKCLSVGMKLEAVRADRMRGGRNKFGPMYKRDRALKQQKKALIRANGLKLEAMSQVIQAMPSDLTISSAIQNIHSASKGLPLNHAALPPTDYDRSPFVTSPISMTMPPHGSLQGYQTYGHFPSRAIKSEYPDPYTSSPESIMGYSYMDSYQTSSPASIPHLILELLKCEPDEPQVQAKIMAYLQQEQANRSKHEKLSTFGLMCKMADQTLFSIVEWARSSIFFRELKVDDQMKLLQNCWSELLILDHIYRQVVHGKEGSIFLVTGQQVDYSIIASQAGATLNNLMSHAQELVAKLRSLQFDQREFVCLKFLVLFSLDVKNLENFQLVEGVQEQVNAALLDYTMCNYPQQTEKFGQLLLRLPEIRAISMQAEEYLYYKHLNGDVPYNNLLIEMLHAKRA

`Cc1cc(C(=O)CN2C(=O)c3ccccc3S2(=O)=O)c(C)n1CC1CCCO1` (stereo not given): the inhibition is 82.9% (active) in assay [1]; 62.8% (active) in [2]; 77.7% (active) in assay [3]; 60% (active) in [4]; 78.1% (active) in assay [5]; 81% (active) in assay [6]. In addition, the inhibition was 80.4% (active) in assay [7], 68.2% (active) in [8], 63.7% (active) in assay [9] and 93.7% (active) in [10].
In the case of `CC1(C)N=C(N)N=C(N)N1c1ccc(CCCCc2ccccc2)cc1`, the inhibition is 31.1% in [1]; 68.2% (active) in assay [2]; 60.1% (active) in assay [3]; 66% (active) in assay [4]; 63.7% (active) in assay [5]; 89.9% (active) in [6]. In addition, the inhibition in assay [7] is 85.7% (active); in assay [8], 80.6% (active); in [9] it was 26.9%; in assay [10], 29.4%.
Take `Cc1ccc(/C=C2/SC(=S)N(CCCC(=O)Nc3ccc(O)cc3)C2=O)cc1`: the inhibition in assay [1] was 57% (active); in assay [2], 12.8%; in assay [3] it was 41.2%; in [4] it was 3.55%; in assay [5] it was 55% (active); in assay [6] it was 6.39%. The inhibition is 52.3% (active) in [7], -5.05% in assay [8], 43.6% (active) in assay [9] and 54.1% (active) in [10].
As to `O=C(CCl)Nc1cc(SCC(O)CO)cc([N+](=O)[O-])c1` (stereo not given), the inhibition in assay [1] was 91.6% (active); in assay [2], 72.7% (active); in assay [3], 56.9% (active); in [4], 78.6% (active); in assay [5] it was 95.8% (active); in assay [6], 110% (active). Further, the inhibition in assay [7] is 97.7% (active); in assay [8] it was 98.2% (active); in [9], 79% (active); in [10], 67.5% (active).
Consider `O=C(N/N=C/c1ccc(O)cc1O)c1ccc(CN2C(=O)c3cccc4cccc2c34)cc1`, for which the inhibition was 67.2% (active) in assay [1]; 77.8% (active) in assay [2]; 78.5% (active) in [3]; 76.2% (active) in assay [4]; 84.8% (active) in assay [5]; 101% (active) in assay [6]. The inhibition was 89.2% (active) in [7], 82.6% (active) in assay [8], -14.6% in assay [9] and 18.8% in assay [10].
For `CN(c1ncnc(N)c1[N+](=O)[O-])C1CCCCC1`, the inhibition in assay [1] is 82.5% (active); in assay [2] it was 59.7% (active); in [3], 69.9% (active); in [4], 55.3% (active); in [5] it was 32.3% (active); in assay [6] it was 56.7% (active). Moreover, the inhibition in assay [7] was 44.1% (active); in assay [8] it was 72.2% (active); in [9], 28.4%; in [10], 59.8% (active).
Regarding `CN1CCN(c2ccc(-c3ccc4ccccc4n3)cc2)CC1`, the inhibition in [1] is 72.1% (active); in assay [2] it was 62.6% (active); in assay [3], 34.8%; in assay [4], 36.6% (active); in assay [5], 63.8% (active); in assay [6] it was 8.01%. The inhibition in assay [7] was 64% (active); in assay [8], 26.9%; in [9], 61.1% (active); in assay [10] it was 79.3% (active).
`Cc1cc2sc3ccc(C#CC4(O)CCCCC4)cc3c(=O)c2cc1C`: the inhibition in assay [1] is 95.4% (active); in assay [2] it was 93.6% (active); in assay [3], 90.4% (active); in assay [4] it was 89.7% (active); in assay [5], 91.2% (active); in assay [6] it was 91.2% (active). The inhibition in [7] was 92.6% (active); in assay [8], 88.9% (active); in assay [9] it was 94.2% (active); in assay [10] it was 98.3% (active).
For `NC(=O)c1cc2ccncc2c2ccccc12`, the inhibition is 80.3% (active) in [1]; 64.8% (active) in assay [2]; 78.5% (active) in assay [3]; 59.3% (active) in assay [4]; 42.8% (active) in [5]; 62.1% (active) in assay [6]. The inhibition is 58.1% (active) in assay [7], 77.2% (active) in assay [8], 20.5% in assay [9] and 68.9% (active) in assay [10].
On to `O=C(CN1C(=O)c2ccccc2S1(=O)=O)c1ccc2c(c1)OCCCO2`, for which the inhibition was 93.3% (active) in assay [1]; 92.4% (active) in assay [2]; 82.5% (active) in [3]; 91.8% (active) in assay [4]; 91% (active) in [5]; 99.8% (active) in assay [6]. Moreover, the inhibition was 92.4% (active) in assay [7], 90.3% (active) in assay [8], 94.4% (active) in [9] and 98% (active) in assay [10].
With `CC1=C(C(=O)OCc2ccc3c(c2)OCO3)C(c2ccc(F)cc2)NC(=O)N1` (stereo not given), the inhibition is 77.2% (active) in [1]; 66.2% (active) in [2]; 70.7% (active) in assay [3]; 67.6% (active) in assay [4]; 49.1% (active) in assay [5]; 71.3% (active) in [6]. Besides, the inhibition in assay [7] is 62.8% (active); in assay [8], 85.2% (active); in assay [9], 16.1%; in assay [10], 58.7% (active).
Take `COc1ccc(/C=C2\SC(=O)N(CCCC(=O)Nc3cc(Cl)ccc3C(=O)O)C2=O)cc1`: the inhibition is 86.5% (active) in [1]; 77% (active) in [2]; 75.5% (active) in assay [3]; 70.3% (active) in assay [4]; 83.7% (active) in assay [5]; 94% (active) in [6]. Further, the inhibition was 82% (active) in [7], 75.7% (active) in assay [8], 93.9% (active) in assay [9] and 97.8% (active) in [10].
As to `COc1cc(SC)ccc1C(=O)Nc1nc2ccccc2[nH]1`, the inhibition in assay [1] is 92.1% (active); in [2] it was 90% (active); in assay [3], 85.9% (active); in [4] it was 89.4% (active); in assay [5], 95.1% (active); in [6], 103% (active). Also, the inhibition in assay [7] is 96.5% (active); in [8] it was 92.6% (active); in [9], 96.4% (active); in assay [10], 99.5% (active).
On to `CCOc1c(Br)cc(CNc2ccc3c(c2)OCCO3)cc1OC`, for which the inhibition in assay [1] was 14.5%; in assay [2] it was 8.55%; in assay [3], -25.8%; in [4], 9.33%; in [5], 3.55%; in assay [6], 3.36%. Besides, the inhibition in [7] is 19.9%; in assay [8], 26.2%; in assay [9] it was -28.8%; in assay [10], 21.9%.
For `O=C1N(c2ccccc2)C[C@@H]2C[C@@H](c3cc4ccccc4o3)N3CCC[C@@]123`, the inhibition in [1] was 95.3% (active); in [2], 96.3% (active); in assay [3] it was 74.5% (active); in assay [4], 94.7% (active); in assay [5] it was 90.4% (active); in assay [6], 109% (active). Besides, the inhibition in [7] was 98% (active); in assay [8], 98.4% (active); in assay [9] it was 47.8% (active); in assay [10], 43.3%.
